According to PubChem BioAssay (EPA / NIEHS):
The source made the active and inactive calls. The calls were made as follows: active = hit-call score of the fitted dose curve at least 0.9, where 1 is the maximum; inactive = score below 0.9.

The compounds below were run on CYP2E1 (gene 1571) (assay: LTEA_HepaRG_CYP2E1: Life Technologies and Expression Analysis (LTEA) Assay for CYP2E1 using HepaRG (AID 2283485)). Details: mRNA level, 48 h; actives raise or lower the signal.
Method: LTEA_HepaRG is a cell based, multiplexed-readout assay that uses HepaRG, a human liver cell line, with measurements taken at 48 hours after chemical dosing on a 96-well plate.LTEA_HepaRG_CYP2E1 is one of 102 assay component(s) measured in the LTEA HepaRG cell culture assay. It is a marker of NR mediated metabolism.Data from the assay component LTEA_HepaRG_CYP2E1 was analyzed into 1 endpoint. This assay endpoint, LTEA_HepaRG_CYP2E1, was analyzed with bidirectional fitting relative to DMSO as the negative control and baseline of activity. Using a type of inducible reporter, measures of mRNA induction for gain or loss-of-signal activity can be used to understand regulation of transcription factor activity. To generalize the intended target to other relatable targets, this assay endpoint is annotated to the cyp intended target family, where the subfamily is xenobiotic metabolism.
A total of 1060 chemcials from the ToxCast library were tested in eight-point concentration-response experiments. Cell culture and cytotoxicity assays were conducted at Thermo Fisher Scientific's Custom Services facility (Madison, WI). A single lot of human HepaRG cells (Thermo Fisher Scientific, Frederick, MD) was used for the cell culture experiments. 96-well format collagen type I coated plates of human HepaRG cells were prepared using established methods. Briefly, cryopreserved HepaRG cells were thawed, plated at a density of approximately 100,000 cells/well in HepaRG Thaw, Plate, and General Purpose media (HPRG770, Thermo Fisher Scientific), and incubated for 48 hours. 0.5% DMSO was selected as vehicle control to balance the requisite need of DMSO in HepaRG cultures to maintain differentiation (for example, baseline metabolism, proportions of hepatocytes vs. cholangiocytes), while enabling further hepatic receptor pathway activation (for example, PXR and CAR) in response to chemical exposure. 48 hours after plating, the culture medium was replaced with HepaRG Serum-Free Incudtion Media. Cells were exposed to each test chemical in duplicate and maintained in CO2 incubators for another 48 hours. Chemical plates were thawed to room temperature and 200x concentrations of treatment groups were prepared. 8-point conentration-reponse curves were made with the highest exposure at 100 uM, followed by half-log dilutions, all in 0.5% DMSO. Each test plate contained variouse controls, induction positive controls (1mM phenobarbital), cytotoxicity positive controls ([…] aflatoxin B1), vehicle controls (0.5% DMSO), and total lysis controls (0.5% DMSO). Cell morphology images were taken using an Essen IncuCyte FLR automated microscope, with six 96-well plates imaged in about 24 minutes. Images were captured and exported and JPEG files. Spent culture media was transfered to black-well plates for the LDH assay, and remaining media was sorted at -80 C for later use. Cells were treated with RLT buffer and frozen until shipped for gene expression analysis. Total RNA was isolated from the cell suspension in 75 uL of Buffer RLT (Qiagen, Germantown, MD 20874) by Quintiles/Expression Analysis (Durham, NC) using a custom isolation procedure. Total RNA from each plate well was transferred to a preamplification plate. Fluidigm's 96.96 Dynamic ArrayTM (Fluidigm, Amsterdam, the Netherlands) technology was used for gene expression analyses by quantitative reverse transcription polymerase chain reaction (qRT-PCR, performed by Quintiles/Expression Analysis, Durham, NC)89. Standard TaqManTM Assays (Applied Biosystems/ThermoFisher Scientific, Foster City, CA) were used to assess the expression of 93 genes selected based on their selectivity and sensitivity to important hepatic receptors known to be modulated by environmental chemicals; importance in human hepatocyte functionality; and hepatotoxicity. […]

Row | Compound | AC50 | outcome
1 | Clc1ccc(C(c2ccccc2Cl)C(Cl)(Cl)Cl)cc1 (stereo not given) | 39.8 µM (active) | –
2 | CCSC(=O)N(CC)C1CCCCC1 | – | inactive
3 | c1cc2ccc3cccc4ccc(c1)c2c34 | 29.6 µM (active) | –
4 | CCOP(=S)(OCC)SCSC(C)(C)C | 28.8 µM (active) | –
5 | CCC(C)(c1ccc(O)cc1)c1ccc(O)cc1 | – | inactive
6 | Cc1cccc([N+](=O)[O-])c1 | – | inactive
7 | CN(C)c1nc(=O)n(C2CCCCC2)c(=O)n1C | – | inactive
8 | O=C(O)C(F)(F)C(F)(F)C(F)(F)C(F)(F)C(F)(F)F | – | inactive
9 | CCC(C)c1cc([N+](=O)[O-])cc([N+](=O)[O-])c1O (stereo not given) | 1.22 µM (active) | –
10 | Cc1cccc(C)c1N | – | inactive
11 | O=NN(c1ccccc1)c1ccccc1 | – | inactive
12 | CCC(=O)O[C@H]1CC[C@H]2[C@@H]3CCC4=CC(=O)CC[C@]4(C)[C@H]3CC[C@]12C | 3.12 µM (active) | –
13 | COS(=O)(=O)OC | – | inactive
14 | Cc1ccccc1[N+](=O)[O-] | – | inactive
15 | C1CC2OC2CC1C1CO1 (stereo not given) | – | inactive
16 | Cc1cc(-c2ccc(N)c(C)c2)ccc1N | 16.3 µM (active) | –
17 | CCCCCCCCOC(=O)c1ccccc1C(=O)OCCCCCCCC | – | inactive
18 | CN(C)CCO | – | inactive
19 | Nc1ccc(-c2ccc(N)cc2)cc1 | 12.3 µM (active) | –
20 | Cc1ccccc1CO[C@@H]1C[C@@]2(C(C)C)CC[C@]1(C)O2 | 50 µM (active) | –

Row | Compound | AC50 | outcome
21 | Nn1cnnc1 | – | inactive
22 | C=CC(N)=O | – | inactive
23 | c1ccc(-c2ccccc2)cc1 | – | inactive
24 | Clc1ccc(C(Cl)(Cl)Cl)cc1 | – | inactive
25 | C[C@]12CCC(=O)C=C1CC[C@@H]1[C@@H]2CC[C@]2(C)C(=O)CC[C@@H]12 | 1.16 µM (active) | –
26 | O=C(O)C(F)(F)C(F)(F)C(F)(F)C(F)(F)C(F)(F)C(F)(F)C(F)(F)C(F)(F)C(F)(F)F | 25.4 µM (active) | –
27 | Oc1c(Cl)c(Cl)c(Cl)c(Cl)c1Cl | 1.94 µM (active) | –
28 | CC(C)C(=O)OCC(C)(C)C(OC(=O)C(C)C)C(C)C (stereo not given) | – | inactive
29 | CCOCCOC(C)=O | – | inactive
30 | CCNc1nc(NC(C)C)nc(SC)n1 | 29.1 µM (active) | –
31 | O=C(NC(=O)c1c(F)cccc1F)Nc1cc(Cl)c(OC(F)(F)C(F)F)c(Cl)c1 | 11.6 µM (active) | –
32 | O=S(=O)(O)C(F)(F)C(F)(F)C(F)(F)C(F)(F)C(F)(F)C(F)(F)F | – | inactive
33 | CCCCCCCCCc1ccc(O)cc1 | – | inactive
34 | CCCCCCOC(=O)c1ccccc1C(=O)OCCCCCC | – | inactive
35 | Clc1ccc(Cl)cc1 | – | inactive
36 | CO/C=C(/C(=O)OC)c1ccccc1COc1cccc(C(F)(F)F)n1 | 3.61 µM (active) | –
37 | CCOC(=O)C(O)(c1ccc(Cl)cc1)c1ccc(Cl)cc1 | 30.4 µM (active) | –
38 | CC(c1ccc(O)cc1)(c1ccc(O)cc1)c1ccc(O)cc1 | 80.5 µM (active) | –
39 | ClC(Cl)=C(c1ccc(Cl)cc1)c1ccc(Cl)cc1 | 50.7 µM (active) | –
40 | C=CC(=O)NCNC(=O)C=C | 50 µM (active) | –
